# BAZ2B block = blocks human BAZ2B; AlphaScreen BAZ2B-H3K14Ac peptide displacement; Potency, µM (doses to about 114 µM), for inactives: top-dose activity change, negative = inhibition, usual class: inhibitors; 360,000 tested, 4.4% active; AID 504333; also: potency is read from the fitted curve at half-maximal effect; % is scaled to controls: 0 for no effect and ±100 for the full control effect; nearly all actives have a fitted effect of over 60% in size
#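 Protein-peptide AlphaScreen: BAZ2B 50 nM, b-H3K14Ac 50 nM, 1x PBS pH 7.4 + 0.01% Tween-20. Preincubation 30 min RT; cpd 30 min RT (top 110 uM); beads 20 min RT, light-protected.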
# JMJD2A Tudor inh = blocks the human JMJD2A Tudor domain | O75164 | AlphaScreen JMJD2A-Tudor / H3K4me3 peptide binding | Potency, µM (highest dose often 114 µM), without a hit: at the top dose activity change, negative = inhibition, hits mostly inhibitors | 390,000 tested, 4.4% active | AID 504339; also: potency is read from the fitted curve at half-maximal effect; % is scaled to controls: 0 for no effect and ±100 for the full control effect; nearly all actives have a fitted effect of over 50% in size
# HP1b binding inh = blocks HP1-beta chromodomain binding to methylated histone tails. P83916. AlphaScreen HP1-beta / biotin-H3K9me3 peptide binding. Potency, µM (series often up to 114 µM), for the others: top-dose activity change, negative = inhibition, usual class: inhibitors. 390,000 tested, 0.56% active. AID 540317; also: potency is read from the fitted curve at half-maximal effect; nearly all actives have a fitted effect of over 70% in size
# Target sequence (P83916 whole entry, looked up): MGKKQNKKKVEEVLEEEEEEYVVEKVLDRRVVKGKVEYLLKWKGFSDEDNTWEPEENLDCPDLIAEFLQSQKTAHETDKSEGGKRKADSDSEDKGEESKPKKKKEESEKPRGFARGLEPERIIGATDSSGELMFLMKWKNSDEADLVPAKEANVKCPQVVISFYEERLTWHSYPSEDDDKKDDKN
#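 AlphaScreen: HP1-beta (50 nM) preformed 30 min with biotin-H3(1-18)K9me3 peptide (50 nM) in PBS pH 7.4, 0.01% Tween-20. Compound added for 30 min at RT, then streptavidin donor/nickel chelate acceptor beads (10 ug/mL) for 30 min.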
# G9a block = blocks human histone lysine methyltransferase G9a. Q96KQ7. G9a H3K9 monomethylation, AlphaScreen, 2 h. Potency, µM (series often up to 102 µM), for inactives: top-dose activity, negative = inhibition, hits mostly inhibitors. 350,000 tested, 8.8% active. AID 504332; also: potency is read from the fitted curve at half-maximal effect; % is scaled to controls: 0 for no effect and ±100 for the full control effect; nearly all actives have a fitted effect of over 75% in size
#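 Signal arises when biotinylated H3K9 peptide, once monomethylated, bridges streptavidin donor and antibody-captured acceptor beads. Enzyme at 20 nM was preincubated 15 min with test compounds; peptide 500 nM and SAM 20 uM then reacted for 2 h.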
# PI5P4Ka inh = inhibitors of human PI5P4K alpha; P48426; PI5P4Kalpha enzyme, ADP-Glo luminescence, 60 min; active compounds read low; max response, %; 330,000 tested, 1.2% active; active = max response of -50% or lower; inconclusive = between -30% and -50%; inactive = -30% or higher; also: value at the top dose of about 77 µM; % is scaled to controls: 0 for no effect and ±100 for the full control effect
# Target sequence (P48426 whole entry, looked up): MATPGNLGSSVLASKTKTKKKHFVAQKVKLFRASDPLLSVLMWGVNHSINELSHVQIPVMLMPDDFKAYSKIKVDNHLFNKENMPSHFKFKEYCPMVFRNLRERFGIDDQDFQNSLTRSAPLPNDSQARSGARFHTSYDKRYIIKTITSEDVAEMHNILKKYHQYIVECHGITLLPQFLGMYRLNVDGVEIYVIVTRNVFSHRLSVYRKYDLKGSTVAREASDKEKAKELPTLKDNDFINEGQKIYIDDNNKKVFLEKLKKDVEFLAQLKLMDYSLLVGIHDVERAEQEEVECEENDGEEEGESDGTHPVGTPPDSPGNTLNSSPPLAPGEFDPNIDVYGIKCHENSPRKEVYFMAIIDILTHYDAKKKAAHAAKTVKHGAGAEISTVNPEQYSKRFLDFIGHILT
#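 Quantitative HTS of the MLSMR library against PI5P4Kalpha with substrate. ATP added last at 5 microM final; room temperature, 60 minutes. Remaining ATP depleted, ADP converted and read as luminescence.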
# PLK1 PBD block = PLK1 (human) polo-box domain binding inhibition; Potency, µM, for inactives: max response, negative = inhibition, most hits filed as inhibitors; 360,000 tested, 2.8% active; P53350; Plk1 PBD binding of FITC phosphopeptide, fluorescence polarization; also: potency is read from the fitted curve at half-maximal effect; series mostly up to about 57 µM; % is scaled to controls: 0 for no effect and ±100 for the full control effect; nearly all actives have a fitted effect of over 65% in size
# * hit, by the source's call; ? = inconclusive; . = no result given; [ ] = dose if it differs, or a comment. A selection: hits, their analogues and other compounds. The true share with any hit is near 12%. Unless noted, calls follow the shape of the dose curve; as a rule, active = well fitted curve in the direction sought with a large enough effect; inconclusive = small, poorly fitted or top-dose-only effect, or another doubt; inactive = no such curve, though single readings can be large; an effect the other way counts as inactive or inconclusive.
SMILES,BAZ2B block,JMJD2A Tudor inh,HP1b binding inh,G9a block,PI5P4Ka inh,PLK1 PBD block
CC(C)(C)NCCCCOc1ccc(F)cc1,-6%,-6%,29%,-16%,.,-2%
Fc1ccc(-c2nnc(NC3=NCCCCC3)o2)cc1,6%,-2%,40%,-6%[2.33 µM],-15,-5%
COc1ccc(-c2c(C)c3ccc(O)c(CN4CCCC4)c3oc2=O)cc1,2%,9%,29%[57 µM],17%[59 µM],.,.
O=C(CN1CCN(S(=O)(=O)c2ccc(Br)cc2)CC1)c1ccc(O)c(O)c1,?,7%,37%,10µM*,2,-19%
C(=N\Nc1nc(N2CCOCC2)nc(N2CCOCC2)n1)/c1ccco1,?,.,.,-2%,.,.
COc1cc(CN2CCC(C(=O)N3CCN(c4ccccc4F)CC3)CC2)ccc1O,56µM*,2.5µM*,?,14µM*,.,-2%
CCOC(=O)c1ccc(NCCOC)c([N+](=O)[O-])c1,-29%,-10%,34%,-37%,-1,-12%
CCOC(=O)COn1c(=O)c(=O)n(O)c2ccccc21,-5%,50µM*,5%,45µM*,0,-12%
CN(C)c1ccc(N=Nc2ccccc2C(=O)OCC(=O)N2CCCC2)cc1,40µM*,56µM*,?,25µM*,-2,3%
O=S(=O)(O)c1ccc(O)c2cc(Nc3ccccc3)ccc12,.,2.8µM*,2µM*,.,-105*,4.7µM*
COc1ccccc1N(Cc1cc(=O)[nH]c2ccccc12)C(=O)C(C)C,-1%,-20%,7%,?,-7,-3%
CCCCN(C)CCNC(=S)Nc1ccc2nc(N3CCN(CC)CC3)cc(C)c2c1,-4%,-18%,-15%,45µM*,20,?
O=C1C2CC=C(Cl)CC2C(=O)N1CC1Cc2ccccc2CO1 (stereo not drawn),-35%,-10%,30%,50µM*,-8,-6%
CCN(CC)c1ccc(/C=C(/C#N)c2nc3ccc(C)cc3[nH]2)c(OC(C)C)c1,?,-23%,5%,-1%[0.0925 µM],.,-21%
CC1C(=O)N(Cc2cn(CCC3OCCO3)nn2)CCS(=O)(=O)N1Cc1ccc(-c2ccncc2)cc1 (stereo not drawn),.,.,.,.,-8,1%
CCc1nnc(NC(=O)CCS(=O)(=O)Cc2ccccc2)s1,-17%,-18%,-9%,50µM*,1,0%
Fc1ccc(CCNc2ncnc3nc[nH]c23)cc1,.,-10%,27%,.,.,.
CCN1C(=O)c2ccc(C(=O)Nc3ccc4c(c3)OCO4)cc2C1=O,0%,-24%,36%,52%,0,-11%
CCn1c(SCC(=O)c2ccc(OC)cc2)nnc1C(C)NC(=O)c1ccc(OC)cc1 (stereo not drawn),-6%,-15%,25%,45µM*,-3,-7%
O=CNc1cc(-c2ccoc2)cn2c(-c3ccc(F)cc3)cnc12,.,.,.,.,-60*,?
CCOc1ccc(NC2c3ccccc3C(=O)N2Cc2ccc3c(c2)OCO3)cc1 (stereo not drawn),16µM*,45µM*,?,35µM*,2,-15%
O=C(Nc1cccc(NC(=O)c2ccccc2[N+](=O)[O-])n1)c1ccccc1[N+](=O)[O-],-11%,?,-26%,-7%[0.0925 µM],-55*,2.7µM*
CCCOc1ccc(CCc2n[nH]c(=S)n2Cc2ccccc2)cc1,1%,-34%[57.1 µM],29%,?,2,-15%
COC(=O)c1ccc(NC(=O)CCc2c(C)nn(-c3ccc(N4CCCCC4)nn3)c2C)cc1,-34%,?,47%,-1%[59 µM],.,.
O=C(/C=C/c1ccco1)NC(=S)Nc1ccc(Cl)cn1,?,-30%,8%,40µM*,-21,-13%
SMILES,BAZ2B block,JMJD2A Tudor inh,HP1b binding inh,G9a block,PI5P4Ka inh,PLK1 PBD block
Cc1ccccc1C(=O)NCC(=O)OC(C(=O)Nc1cc(C(F)(F)F)ccc1Cl)c1ccccc1 (stereo not drawn),.,-18%,.,.,.,.
O=C(Nc1ccc(N2CCCC2)c(Cl)c1)c1ccc([N+](=O)[O-])cc1,3%,-27%,-3%,-9%[59 µM],4,24µM*
COc1ccc(-c2csc(NC(=S)NC(=O)c3cccs3)n2)cc1Br,-13%,-5%,10%,4%,0,0%
O=C(NC(=S)Nc1ccccc1N1CCOCC1)c1ccc([N+](=O)[O-])cc1,?,-14%,?,8%[59 µM],-1,3%
CCc1ccc(C(=O)c2cn(CC(=O)Nc3ccc(F)cc3)c3ccc(OC)cc3c2=O)cc1,?,-29%,37%,?,.,.
O=C(Nc1ccccc1)Nc1ccc(Nc2ccccc2)cc1,.,2%,19%,.,-2,4%
CCOCCCNC(=O)Cn1nc(C)n2c(cc3cc(C)ccc32)c1=O,4%,-17%,11%,4%[59 µM],.,.
CN(CC(=O)Nc1cc([N+](=O)[O-])ccc1Cl)Cc1ccc(Br)cc1,?,?,-17%,11µM*,6,-9%
CNC(=O)C[C@H]1C(=O)N(CCc2ccccc2)C[C@@H]1C,.,.,.,.,2,-3%
COc1cc(N=Nc2cccc(S(N)(=O)=O)c2)c2ccccc2c1N,13µM*,13µM*,28µM*,13µM*,-29,-5%
CC(C)(CO)NCc1ccc(Br)cc1,-36%,7.9µM*,3%,-23%,?,19µM*
CC(=O)N(c1ccccc1)C(C(=O)c1ccccc1)c1ccccc1 (stereo not drawn),.,-8%,11%[57 µM],.,4,2%
COc1ccc(C(=O)NC(=S)Nc2cc(C)ccn2)cc1[N+](=O)[O-],-31%,-13%,37%,2.8µM*,-7,-1%
CCOc1ccc(CCNc2ncnc3onc(-c4ccc(Cl)cc4)c23)cc1,31%[57.1 µM],24%,71%,11%[59 µM],.,.
CCOc1ccc(S(=O)(=O)NCCC(=O)N2CCN(c3ncccn3)CC2)cc1,0%,-11%,16%,11%[12.7 µM],1,-4%
Cc1cc2nc(-c3ccc(C#N)cc3)c(Cc3ccsc3)n2c(C)c1Br,.,.,.,.,-5,-20%
CCOC(=O)CCCCC(=O)c1[nH]c(=O)[nH]c1CSc1nnc2c3cc(Br)ccc3n(C)c2n1,-67%,.,.,28µM*,.,.
O=C(CCCl)Nc1nc2c(s1)CCc1ccccc1-2,-29%,-32%,-14%,50µM*,3,-11%
CCOC(=O)c1c(-c2ccc(F)cc2)csc1NC(=O)C1CCCO1 (stereo not drawn),8%,23%,4%,20µM*,?,27µM*
